Source: PubChem BioAssay
EBNA-1 inhibitor – blocks EBNA-1 binding to DNA | EBNA-1 DNA binding, fluorescence polarization | inhibition, % at 14.8 µM | actives 0.34% (n = 300,000) | AID 1950; in the data active = inhibition above about 28%
PP1 inh – PP1-alpha (human) inhibition in PP5 counter-screen; AID 2235; inhibition, % at 6.7 µM; P62136; purified PP1alpha, OMFP fluorescence; actives 0.9% (n = 320,000);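 active = inhibition above the mean inhibition of all tested compounds plus 3 SD, computed separately for each screening campaign, cut at about 15% in these data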
Target sequence (P62136 whole entry, looked up): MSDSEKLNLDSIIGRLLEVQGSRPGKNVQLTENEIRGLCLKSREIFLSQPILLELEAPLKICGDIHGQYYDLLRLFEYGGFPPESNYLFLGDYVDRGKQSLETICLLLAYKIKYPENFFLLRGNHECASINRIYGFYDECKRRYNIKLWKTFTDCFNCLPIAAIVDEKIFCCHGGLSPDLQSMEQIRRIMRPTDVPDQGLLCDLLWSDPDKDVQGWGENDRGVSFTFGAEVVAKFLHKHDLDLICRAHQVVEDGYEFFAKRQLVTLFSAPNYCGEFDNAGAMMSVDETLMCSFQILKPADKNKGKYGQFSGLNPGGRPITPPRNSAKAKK
MsrA inh – inhibits bovine methionine sulfoxide reductase A | purified bovine MsrA, absorbance read-out | inhibition, % at 15.5 µM | actives 0.75% (n = 360,000); in the data active = inhibition above about 4.5%;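 also: 0% = vehicle wells with enzyme and 100% = reference inhibitor wells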
bovine MsrA act – activators of bovine methionine sulfoxide reductase A. purified bovine MsrA, absorbance read-out. activation, % at 10.6 µM. actives 0.3% (n = 360,000). AID 602163; in the data active = activation above about 7.5%;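 also: 0% = vehicle and 100% = reference activator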
ZTA DNA inh – blocks Epstein-Barr virus ZTA, an EBNA-1 counter-screen; inhibition, % at 11 µM; ZTA-DNA binding, fluorescence polarization; actives 0.15% (n = 320,000); P03206; in the data active = inhibition above about 33%
Target sequence (P03206 whole entry, looked up): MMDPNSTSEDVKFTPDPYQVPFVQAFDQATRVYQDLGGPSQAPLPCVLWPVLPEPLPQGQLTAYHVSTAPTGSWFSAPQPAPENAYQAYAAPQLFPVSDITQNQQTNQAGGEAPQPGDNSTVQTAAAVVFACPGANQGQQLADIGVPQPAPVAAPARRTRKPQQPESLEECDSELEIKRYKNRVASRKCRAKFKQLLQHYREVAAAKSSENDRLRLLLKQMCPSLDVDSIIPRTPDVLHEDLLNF
PP5 primary – inhibitors of human protein phosphatase 5 (PP5). purified PP5c, OMFP substrate fluorescence. inhibition, % at 6.7 µM. actives 0.18% (n = 320,000). AID 1987;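 active = inhibition above the campaign's mean inhibition across all tested compounds plus 3 SD, cut at about 9.5% in these data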;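 also: 0% = DMSO only and 100% = 100 µM cantharidin control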
MsrA act confirm – confirmation of bovine methionine sulfoxide reductase A activators | shares compounds with bovine MsrA act | purified bovine MsrA, absorbance read-out | activation, % at 10.6 µM | actives 12% (n = 1,000) | AID 602270; in the data active = activation above about 4%;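 also: enzyme coupled to thioredoxin and thioredoxin reductase with NADPH; 0% = vehicle wells and 100% = reference activator wells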
Starred values were filed as active, the others as inactive; . = no result given. Most compounds without a hit are left out; they make up all but 2.3% or so of the library.

SMILES | EBNA-1 inhibitor | PP1 inh | MsrA inh | bovine MsrA act | ZTA DNA inh | PP5 primary | MsrA act confirm
CCCCn1c(NC(=O)c2ccccc2)c(C#N)c2nc3ccccc3nc21 | . | . | 0 | 0 | . | . | .
N/C(=N\c1nc2c(c(=O)[nH]1)CCC2)Nc1cccc(Cl)c1 | 8 | 2 | 0 | -14 | -10 | 0 | .
O=C(NCCN1CCCCC1)c1ccc2c(c1)OCCO2 | -4 | -10 | -1 | 10* | -13 | 2 | -2
CC1(C)Cc2cccc(Oc3ccc(S(=O)(=O)N4CCCCC4)cn3)c2O1 | -1 | 1 | 1 | 7.7* | -5 | -1 | -1
COc1cccc(-n2nnc3c(=O)n(Cc4ccc(C)cc4)cnc32)c1 | 2 | 1 | 0 | -4 | 1 | 1 | .
CCOC(=O)C1CCN(C(=O)CCNS(=O)(=O)c2ccc3c(c2)CCN3C(=O)CC)CC1 | -6 | 2 | -1 | -2 | -14 | -2 | .
COc1ccc(CCNC(=S)NC2CCN(Cc3ccccc3)CC2)cc1 | 0 | -2 | -1 | -2 | -12 | 0 | .
CCOC(=O)NC1(C(F)(F)F)C(=O)N(Cc2ccccc2)C2=C1C(=O)CC(C)(C)C2 (configuration not stated) | 6 | -5 | 1 | 12* | -5 | 0 | -1
CC[C@]12c3[nH]c4ccc(Cl)cc4c3CCN1C(=O)[C@@H](CC(=O)NCc1ccc(OC)c(OC)c1)C[C@@H]2C(=O)N1CCN(C(=O)c2ccco2)CC1 | . | . | 0 | -2 | . | . | .
Cc1ccc2nsnc2c1NC(=O)Cc1ccc(Cl)cc1 | 2 | -4 | 0 | -5 | 4 | 2 | .
CCOc1ccc(S(=O)(=O)N2CCCC(C(=O)NCc3cccnc3)C2)cc1 (configuration not stated) | 2 | 1 | -1 | 8.9* | -2 | 4 | -2
CC(C)(C)c1ccc(C(=O)Cn2nc(C(=O)O)c3ccccc3c2=O)cc1 | 3 | 14 | 0 | -1 | 17 | 0 | .
COC(=O)[C@@H](C)NC(=O)c1ccc2oc(CCc3ccccc3)nc2c1 | -8 | -3 | 0 | -3 | -10 | 1 | .
Cc1c(NC(=O)C(C)N2C(=O)C3CCCCC3C2=O)c(=O)n(-c2ccccc2)n1C (configuration not stated) | 5 | 0 | 0 | 10* | -4 | -1 | -2
CCC(Oc1ccccc1OC)C(=O)Nc1ccc2c(c1)OCCO2 (configuration not stated) | 4 | -3 | 1 | 16* | 3 | 1 | 0
CC(C)(C)c1cc(NC(=O)c2ccco2)n(-c2ccccc2)n1 | 4 | 0 | 1 | 16* | 7 | 1 | -1
COc1cccc(/C=N/NC(=O)CNC(=O)c2ccc(S(=O)(=O)N3CCCC3)cc2)c1OC | 5 | 2 | 0 | -2 | 11 | 4 | .
CCCc1cc(=O)oc2c(CN3CCN(C)CC3)c(O)c(Cl)cc12 | 3 | -3 | 2 | 13* | -1 | -2 | 0
O=C(OCCN1CCCC1)C1(c2ccccc2)CCCC1 | . | . | 0 | 9.6* | . | . | -2
O=C(O)C1C2CC(C(Br)C2Br)C1C(=O)O (configuration not stated) | . | . | 0 | 15* | . | . | -1
CN(C)c1ccc(C=c2c3cc(O)ccc3n3c2cc(-c2ccccc2)[n+]3C)cc1 | . | . | 2 | 17* | . | . | 8.1*
Cc1nc2c(nc1C)C(=O)c1ccccc1C2=O | . | . | 1 | 13* | . | . | 8.4*
COc1ccc(OC)c(NC(=S)NCc2ccc(S(N)(=O)=O)cc2)c1 | 0 | -3 | 3 | -2 | -13 | 1 | .
Cc1noc(C)c1C(=O)OCC(=O)NCc1ccccc1 | . | . | -1 | -5 | . | . | .
O=C(COc1ccc(Cl)cc1)Nc1cccc(-c2ccc3nncn3n2)c1 | -2 | 2 | 2 | 15* | 6 | 0 | -4
SMILES | EBNA-1 inhibitor | PP1 inh | MsrA inh | bovine MsrA act | ZTA DNA inh | PP5 primary | MsrA act confirm
CCCc1c(-c2cccc(Br)c2)ncn1CCc1ccccc1OC | . | . | 0 | . | . | . | .
O=C(COc1ccc(Cl)cc1)Nc1nnc(-c2ccc3c(c2)CCCC3)o1 | -11 | 6 | 0 | -2 | 3 | 2 | .
COc1ccc(N(CC(=O)NCc2cccnc2)S(=O)(=O)c2ccccc2)c(OC)c1 | -1 | -5 | 0 | 13* | -2 | 3 | -1
COc1ccc(C(=O)Oc2cc3c4c(c2)C(C)=CC(C)(C)N4C(=O)C3=O)cc1OC | 7 | 1 | 0 | -6 | 15 | 1 | .
COc1cc(NC(=O)COc2ccc(-n3ccnc3)cc2)cc(OC)c1 | -3 | -7 | 0 | -5 | 3 | 2 | .
Cc1ccc(NC(=O)COc2coc(CN3CCc4ccccc43)cc2=O)c(C)c1 | -8 | -2 | 0 | -5 | -2 | 2 | .
COC(=O)c1nn(-c2ccc(OC)cc2)ccc1=O | 6 | -5 | 2 | -1 | -3 | -1 | .
CC(C)C[C@H](NC(=O)c1ccco1)C(=O)N1CCC[C@H]1C(=O)NCc1ccccc1 | . | . | -1 | . | . | . | .
Cc1cc(NC(=O)CCSc2nc(-c3ccco3)cc(C(F)(F)F)n2)n(-c2ccccc2)n1 | -10 | 5 | 0 | 18* | 13 | 1 | 1
Cc1ccc(S(=O)(=O)N2CCC(C(=O)Nc3nnc(C)s3)CC2)cc1 | 2 | 6 | 1 | 5 | 6 | 1 | .
C#CCNC(=O)C1=C[C@@H](c2ccc3c(c2)OCO3)C[C@@H](OCc2ccc(CO)cc2)O1 | 7 | -2 | 0 | 8.5* | -8 | -1 | 1
COc1ccc(C(=O)c2cnc(/N=C/N(C)C)s2)cc1 | 2 | -12 | 4 | -11 | 0 | -1 | .
Cc1noc(C)c1S(=O)(=O)NC1CCN(Cc2ccccc2)CC1 | 5 | -4 | -1 | 10* | 7 | -2 | -1
N#Cc1ccc(-c2csc(NC(=O)c3ccc(N4C(=O)CCC4=O)cc3)n2)cc1 | 8 | -1 | -1 | -2 | -3 | -1 | .
COc1ccc(/C=N/NC(=O)c2c([N+](=O)[O-])c(C)nn2C)cc1 | -4 | -2 | 1 | 0 | -4 | -1 | .
CC(=O)N1CCN(Cc2nc3cc(NC(=O)NC4CCCCC4)ccc3n2C)CC1 | 13 | -3 | 3 | 1 | -1 | -4 | .
CC(OC(=O)c1cccc(S(=O)(=O)N2CCCCC2)c1)C(=O)NC1CCCCC1C (configuration not stated) | -4 | -1 | -1 | 21* | 3 | -1 | 0
COc1ccccc1NC(=O)c1ccccc1Nc1ccccc1 | -7 | 3 | 0 | 10* | 2 | 0 | -1
C[n+]1c(-c2ccccc2)cc2c(=Cc3ccccc3)c3ccccc3n21 | . | . | 12* | 19* | . | . | 9.6*
COc1cc(OC)cc(C(=O)N[C@H](C(=O)OCC(N)=O)C(C)C)c1 | 3 | -3 | -1 | -4 | -11 | 3 | .
CC1(C)CC(=O)C2=C(C1)N(Cc1ccco1)C(=O)C2(NC(=O)c1cccnc1)C(F)(F)F (configuration not stated) | 4 | -3 | 0 | 8.2* | 23 | -1 | -2
Cc1ccc(-c2ccc(/C=N/NC(=O)CN3CCCC3)o2)cc1Cl | -18 | 8 | 2 | 8.8* | 13 | 2 | 1
